p97 ATPase inh = human p97 ATPase inhibition. P55072. recombinant p97 ATPase, Kinase-Glo ATP luminescence, 3 h. inhibition, % at 8 µM. actives 0.42% (n = 220,000); in the data active means inhibition above about 15%
Target sequence (P55072 whole entry, looked up): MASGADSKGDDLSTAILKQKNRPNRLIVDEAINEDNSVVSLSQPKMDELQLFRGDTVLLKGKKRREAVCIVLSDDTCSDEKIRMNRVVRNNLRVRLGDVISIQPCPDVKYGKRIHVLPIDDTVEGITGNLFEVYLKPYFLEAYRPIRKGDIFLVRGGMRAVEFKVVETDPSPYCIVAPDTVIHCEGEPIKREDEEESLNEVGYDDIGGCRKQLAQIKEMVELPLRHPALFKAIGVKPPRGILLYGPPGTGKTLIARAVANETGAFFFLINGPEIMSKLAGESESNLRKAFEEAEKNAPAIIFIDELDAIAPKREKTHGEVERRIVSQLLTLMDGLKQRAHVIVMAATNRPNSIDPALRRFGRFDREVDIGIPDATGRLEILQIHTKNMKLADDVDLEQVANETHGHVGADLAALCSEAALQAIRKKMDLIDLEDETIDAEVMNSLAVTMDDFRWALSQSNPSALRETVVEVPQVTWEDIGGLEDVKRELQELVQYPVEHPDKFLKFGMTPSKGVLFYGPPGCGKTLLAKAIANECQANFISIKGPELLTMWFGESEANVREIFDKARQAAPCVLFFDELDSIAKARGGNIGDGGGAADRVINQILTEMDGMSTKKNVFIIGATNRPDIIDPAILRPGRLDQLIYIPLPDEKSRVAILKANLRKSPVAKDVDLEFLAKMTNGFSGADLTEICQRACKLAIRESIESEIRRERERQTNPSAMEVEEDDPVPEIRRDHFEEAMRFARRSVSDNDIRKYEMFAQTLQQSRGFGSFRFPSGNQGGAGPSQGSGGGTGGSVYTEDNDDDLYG
Insulin prom inh = TRM-6 insulin promoter activity inhibition; TRM-6 cells (human fetal islet line), insulin promoter-eGFP reporter, imaging; reporter expression induced with tamoxifen; inhibition, % at 2 µM; actives 0.9% (n = 130,000);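 active means inhibition above the mean plus 3 SD, with well images judged a real hit on visual review, cut at about 60% in these data, passing the limit was not always enough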
bCat KO growth = beta-catenin-lacking colon tumor cell growth suppression. HCT116 beta-catenin knockout viability, CellTiter-Glo, 60 h; active compounds read low. viability, % at 10 µM. actives 1.5% (n = 140,000). AID 818;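 active means viability at or under a set limit, the compound median less 4 SD, cut at about 6% in these data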
PTEN del growth = suppresses growth of cells with PTEN deletion; actives 1.2% (n = 140,000); viability, % at 10 µM; HCT116 PTEN-null viability, CellTiter-Glo, 60 h; active compounds read low; AID 827;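 active means viability at or below a set limit, 4 SD under the median of all tested compounds, cut at about 3.7% in these data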;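 further: PTEN knockout HCT116 line with beta catenin targeted HCT116 as companion control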
Lmaj promast = Leishmania major promastigote growth inhibition; actives 9% (n = 200,000); Leishmania major promastigotes, resazurin fluorescence viability; inhibition, % at 10 µM; AID 1063; in the data active means inhibition above about 50%;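 further: promastigotes grown with compound for 44 hours at 28 °C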
ROMK mod = human ROMK K+ channel modulation, primary screen | P48048 | Tet-inducible ROMK, thallium flux fluorescence; actives lie on both sides | B-score at 10 µM | actives 2% (n = 130,000) | AID 1918;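 active means signal ratio slope over the read window, or its plate-corrected B-score, at least 3 SD from the plate mean, either direction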;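 further: B-score of the F/F0 ratio slope over 7 to 12 s after thallium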
Each line names hits and unclear results; the compound was inactive in the other large screens. Rows were chosen to be rich in hits. Some 10% of all compounds tested hit in one or more screens of this group.

Cc1cc(-c2nn(-c3ccccc3F)cc2CNCCc2cnc[nH]2)c(C)s1	Lmaj promast 98.0 (no result: Insulin prom inh, bCat KO growth, PTEN del growth)
Cc1ccc(S(=O)(=O)N(C)c2c(C)ccc(S(=O)(=O)NC(C)(C)C)c2C)cc1	Lmaj promast 99 (no result: bCat KO growth, PTEN del growth, ROMK mod)
COc1ccc(C(=O)C2CCCN(Cc3cccc4c3OCO4)C2)cc1OC (centres undefined)	Lmaj promast 78 (no result: Insulin prom inh, bCat KO growth, PTEN del growth)
CCOC(=O)c1c(NCC2CCCO2)c2ccccc2[nH]c1=O (centres undefined)	none
Cc1cccc(Nc2nc(-c3cccs3)cs2)n1	Lmaj promast 57 (no result: ROMK mod)
CC(C)COc1ccc(C2NC(=O)NC2=O)cc1 (centres undefined)	none (no result: ROMK mod)
Cc1ccc(N(Cc2ccc(C(=O)NCCSc3ccccn3)cc2)S(C)(=O)=O)cc1C	Lmaj promast 67.5
COc1cccc(-c2nc(NCc3ccco3)c3ccccc3n2)c1O	none (no result: bCat KO growth, PTEN del growth)
Cn1cccc1CC(=O)N/N=C/C=C/c1ccco1	none
CC(C)(C)NC(=O)C(c1cccs1)N(CC1CCCO1)C(=O)c1ccc(-c2ccccc2)[nH]1 (centres undefined)	none (no result: ROMK mod)
Cc1ccc(NC(=O)C(NS(=O)(=O)c2cccc3nsnc23)C(C)C)nc1 (centres undefined)	none (no result: Insulin prom inh, ROMK mod)
OC1=C(O)c2nc3cc(F)ccc3nc21	none (no result: Insulin prom inh, bCat KO growth, PTEN del growth, Lmaj promast, ROMK mod)
COC(=O)c1sccc1NC(=O)/C=C/c1ccc(Cl)cc1	none (no result: Insulin prom inh, ROMK mod)
Cc1ccc(S(=O)(=O)n2c3ccc(Cl)cc3c3nc(C)sc32)cc1	Insulin prom inh 80
CCNc1nc(NCC)n2c(SC(C(=O)Nc3cc(Cl)cc(Cl)c3)c3ccccc3)nnc2n1 (centres undefined)	bCat KO growth 1.2, PTEN del growth 1.2 (no result: ROMK mod)
Cc1cc(NC(=O)NC(C(F)(F)F)C(F)(F)F)no1	none (no result: Insulin prom inh, bCat KO growth, PTEN del growth)
CC(C)(C)OC(=O)C(C)(C)Sc1nnc(N)s1	none (no result: Insulin prom inh, bCat KO growth, PTEN del growth, Lmaj promast, ROMK mod)
CCOc1ccc(C(c2c(NC(=O)c3ccccc3)sc(C)c2C)N2CCN(C)CC2)cc1 (centres undefined)	Lmaj promast 52 (no result: Insulin prom inh, ROMK mod)
O=C1C2CC=C(Cl)CC2C(=O)N1CCc1c[nH]c2ccccc12 (centres undefined)	none
Cc1ccc(C)c(NC(=O)Cn2nc(C(F)(F)F)cc2C2CC2)c1	bCat KO growth 5.3
O=C(CN1CCN(CC(=O)Nc2ccccc2C(F)(F)F)CC1)Nc1ccccc1F	Insulin prom inh 84.6
CCn1cc(C(=O)Nc2nnc(C)s2)c(=O)c2cc(F)c(N3CCN(C(=O)c4ccco4)CC3)cc21	none (no result: bCat KO growth, PTEN del growth)
CCc1nc2ccccc2n1CCC(=O)O	none (no result: ROMK mod)
CN(C)c1ccc(/C=C(\Cl)c2nc3ccccc3s2)cc1	none
Cc1cc(=O)c2ccc3ccccc3c2[nH]1	Lmaj promast 54
COC(=O)c1cc(NC(=O)c2cc(C(C)(C)C)nn2Cc2ccc(F)cc2)ccc1N1CCOCC1	none (no result: Insulin prom inh, bCat KO growth, PTEN del growth, Lmaj promast)
O=C(NCc1ccco1)c1cc([N+](=O)[O-])cc([N+](=O)[O-])c1	Insulin prom inh 66.7, Lmaj promast 57.9
CC12CC(c3ccccc3O1)C(C(=O)N1CCOCC1)C(=O)N2 (centres undefined)	Insulin prom inh 71
CC1(C)CC2(CCO1)OC(=O)CC2C(=O)NCc1ccccc1 (centres undefined)	none
O=C1N=c2ccccc2=C1c1c(O)n(-c2cccc(F)c2)[nH]c1=O	Lmaj promast 61
Cc1ccc2nc(SCC(=O)Nc3cc([N+](=O)[O-])ccc3F)[nH]c2c1	none (no result: Insulin prom inh, ROMK mod)
O=C(C1=C[C@@H](c2ccc3c(c2)OCO3)C[C@@H](OCCCCO)O1)N1CCN(Cc2ccc3c(c2)OCO3)CC1	none (no result: Insulin prom inh, bCat KO growth, PTEN del growth, ROMK mod)
COC(=O)C(C)(C)ONC(=O)Nc1ccccc1Br	Lmaj promast 69 (no result: ROMK mod)
O=C(Nc1cccnc1)Nc1cc(Cl)cc(Cl)c1	none (no result: Insulin prom inh, bCat KO growth, PTEN del growth)
CCCOc1ccccc1-n1sc2c(c1=S)-c1cc(OC)cc3c1N(C(=O)C3=O)C2(C)C	PTEN del growth 3.0
Cc1ccccc1NC(=S)NCC1CCN(C(C)c2ccccc2)C1 (centres undefined)	Lmaj promast 76.3 (no result: Insulin prom inh, bCat KO growth, PTEN del growth)
CCn1c2ccccc2c2cc(NC(=O)CSc3nnc(-c4ccc(OC)c(OC)c4)n3N)ccc21	Lmaj promast 94.9 (no result: ROMK mod)
CSc1cccc(NC(=S)N2CCCN(Cc3cccc(Cl)c3)C2)c1	Lmaj promast 90 (no result: bCat KO growth, PTEN del growth, ROMK mod)
CC1(C)CC(=O)C2=C(C1)Nc1ccccc1NC2c1ccc2c(c1)OCO2 (centres undefined)	Lmaj promast 51 (no result: ROMK mod)
O=C(CC1COc2ccccc2O1)NCCc1ccccc1 (centres undefined)	none (no result: ROMK mod)
COc1ccc(-n2c(SCC(=O)Nc3ccc(Br)cc3)nc(O)cc2=O)cc1	none (no result: Insulin prom inh, bCat KO growth, PTEN del growth, Lmaj promast)

Screening results from PubChem BioAssay.
